# Out of some 330,000 compounds screened, about 4,900 (1.5%) were called active. Only a selection was taken, and actives are over-represented in it overall. A number with no mark means an inactive call.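 How the source made its calls: active means inhibition above the mean inhibition across the screen plus 3 SD (cut at about 25% in these data); inactive means the rest.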
# Target: Platelet-activating factor acetylhydrolase (Homo sapiens) (UniProt Q13093)
# Assay: pPAFAH enzyme inhibitors, primary screen, biochemical, fluorescence polarization, human (AID 463082);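 further: inhibitors block binding of the rhodamine activity-based probe so polarization drops; 0% = enzyme with DMSO and 100% = wells lacking pPAFAH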
# Details: recombinant pPAFAH, FP-rhodamine probe fluorescence polarization; at 3.39 µM; active compounds read high
# Platelet-activating factor acetylhydrolase (Homo sapiens), sequence (Q13093 whole entry, looked up): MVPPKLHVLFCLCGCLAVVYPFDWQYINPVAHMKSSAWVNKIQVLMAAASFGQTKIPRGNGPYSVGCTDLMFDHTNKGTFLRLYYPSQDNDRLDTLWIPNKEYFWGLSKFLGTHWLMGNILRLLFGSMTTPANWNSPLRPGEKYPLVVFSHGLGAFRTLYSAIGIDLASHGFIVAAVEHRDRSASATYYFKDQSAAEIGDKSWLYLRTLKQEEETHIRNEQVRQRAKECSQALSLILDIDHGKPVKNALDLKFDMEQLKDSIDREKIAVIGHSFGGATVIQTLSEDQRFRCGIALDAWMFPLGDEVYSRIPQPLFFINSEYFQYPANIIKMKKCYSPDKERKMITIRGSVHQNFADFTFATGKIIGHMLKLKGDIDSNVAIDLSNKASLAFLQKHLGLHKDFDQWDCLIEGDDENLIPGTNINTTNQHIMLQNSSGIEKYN
row,Structure (SMILES),inhibition
1,COc1ccc(N2C(=O)/C(=C/c3ccco3)C(=O)NC2=S)cc1,39.7% (active)
2,CC(C)(C)c1ccc(CN2C(=O)CN=C(c3ccccc3)c3ccccc32)cc1,-2.71%
3,COc1cccc(N2C(=O)NC(=O)/C(=C\c3cn(C)c4ccccc34)C2=O)c1,0.95%
4,O=C1NC(=O)N(c2ccccc2)C(=O)/C1=C/c1ccc([N+](=O)[O-])s1,58% (active)
5,NCCc1ccc(S(=O)(=O)F)cc1,59.5% (active)
6,COc1cccc(C(=O)N2C[C@H]3C[C@@H](C2)c2cccc(=O)n2C3)c1,3.04%
7,O=c1[nH]c(CN2CC=C(c3ccccc3)CC2)nc2scc(-c3cccs3)c12,8.85%
8,O=C(CN1CCCC1=O)NCCc1ccccc1,6.04%
9,Cc1nn(-c2ccccc2)c(C)c1NC(=O)COC(=O)Cc1ccccc1,46.5% (active)
10,Cc1ccccc1NC(=O)COC(=O)c1cc(C)n(C2CC2)c1C,3.84%
11,C=Cn1ccnc1P(=S)(c1cc(N(CC)CC)ns1)c1nccn1C=C,-4.36%
12,O=C1CC(=O)N(Cc2ccccc2)C(=O)N1CCCCCCN1C(=O)CC(=O)N(Cc2ccccc2)C1=O,41.3% (active)
13,C/C(=N/O)c1ccc2ccc3ccccc3c2c1,1.83%
14,O=C(COC(=O)Cc1ccccc1)Nc1ccc(F)cc1,23.1%
15,Cc1ccccc1N1C(=O)NC(=O)/C(=C\c2cc(C)n(C)c2C)C1=O,-0.82%
16,COc1ccccc1NC(=O)N1C[C@@H]2C[C@@H](C1)c1cccc(=O)n1C2,5.55%
17,Cn1cc(C(=O)OCC(=O)N2CCCC2)c2ccccc21,-2.21%
18,O=[N+]([O-])c1ccc(C2C3C(c4ccccc4)=NC4(CCCCC4)N32)cc1 (stereo not given),6.5%
19,COc1ccc(CN2C(=O)NC(=O)/C(=C\c3ccc(OC)c(OC)c3OC)C2=O)cc1,2.22%
20,COC(=O)C1=C(c2ccc(C(C)=O)cc2)C[C@@H]2CC[C@H]1N2C(=O)NCCNC(C)=O,3.68%
21,CSc1nc2ccc(C)cc2c(=O)n1-c1cccnc1,-1.83%
22,COC(=O)C1=C(c2cc3ccccc3s2)C[C@@H]2CC[C@H]1N2C(=O)NC(C)C,4.37%
23,CN(C)c1ccc(/C=C2\CC3C4CC=C5CC(O)CCC5(C)C4CCC3(C)C2=O)cc1 (stereo not given),3.94%
24,CN1CCN(Cc2ccc(OC(F)(F)F)cc2)CC1,-4.99%
25,CCOC(=O)C1CN(C)CCC1=O (stereo not given),4.48%

# From PubChem BioAssay AID463082 (The Scripps Research Institute Molecular Screening Center, 2010)
